Source: PubChem BioAssay
SARS PLpro yeast – qHTS of Yeast-based Assay for SARS-CoV PLP; S. cerevisiae expressing SARS-CoV PLpro, growth rescue; Potency, µM (series often up to 32.9 µM), for the others: at the highest dose activity, positive = growth rescue, actives largely listed as activators; hit rate 0.19% among 330,000; AID 485353, 2010; calls by dose curve; also: potency is read from the fitted curve at half-maximal effect; 0% is about no effect; nearly all actives have a fitted effect of over 55% in size
MARV entry inh – qHTS for inhibitors of binding or entry into cells for Marburg Virus | Marburg virus pseudotyped entry inhibition, cell reporter | Potency, µM (series often up to 37.8 µM), for the others: top-dose activity change, negative = inhibition, hits mostly inhibitors | hit rate 1.8% among 300,000; calls by dose curve; tested in HEK293 cells; also: potency is read from the fitted curve at half-maximal effect; % is scaled to controls: 0 for no effect and ±100 for the full control effect
FMDV antiviral – High Throughput Screening for Foot and Mouth Disease Virus Antivirals | Potency, µM (doses to about 57.9 µM), for the others: top-dose activity change, negative = inhibition, usual class: inhibitors | FMDV antiviral cell-based qHTS | AID 1159524, 2015 | hit rate 1.2% among 410,000; calls by dose curve; tested in HEK293T cells; also: read-out not given here; potency is read from the fitted curve at half-maximal effect; % is scaled to controls: 0 for no effect and ±100 for the full control effect; nearly all actives have a fitted effect of over 45% in size
HCV inh – qHTS Assay for Inhibitors of Hepatitis C Virus (HCV). Huh7.5.1 HCVcc-Cre infection, luciferase reporter, 44 h. Potency, µM (series often up to 41.8 µM), for the others: at the highest dose activity change, negative = inhibition, actives largely listed as inhibitors. hit rate 3.4% among 340,000; active = well fitted inhibition curve with a large enough effect; inconclusive = small, poorly fitted or top-dose-only effect, or another doubt; inactive = no such curve, though single readings can be large or run the other way; also: potency is read from the fitted curve at half-maximal effect; % is scaled to controls: 0 for no effect and ±100 for the full control effect
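Antiviral activity was scored by luciferase reporter output from cells infected with HCVcc-Cre (~0.5 moi) in presence of compound, 44 h infection period, cells seeded 1,000/well 4 h prior.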
HCMV antiviral – qHTS Assay for inhibitors of the human cytomegalovirus (HCMV); activity change, negative = inhibition, % at 57.5 µM; HFF cells, HCMV-luciferase reporter, 72 h; hits give low values; hit rate 4.5% among 410,000; in the data active = activity change below about -60%; inconclusive = no clear call, values can overlap the other calls; inactive = above about -39%; also: % is scaled to controls: 0 for no effect and ±100 for the full control effect
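Inhibition of viral replication was scored as loss of reporter luminescence in HFFs infected with HCMV-luciferase (MOI 1 PFU/cell) for 72 h; compounds tested at 2 doses, normalized to buffer and Salinomycin controls.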
LASV entry inh – qHTS for Inhibitors of binding or entry into cells for Lassa Virus. Lassa virus pseudotype entry inhibition, cell reporter. Potency, µM (doses to about 37.9 µM), inactives show at the highest dose activity change, negative = inhibition, actives largely listed as inhibitors. hit rate 1.2% among 300,000; calls by dose curve; tested in HEK293 cells; also: potency is read from the fitted curve at half-maximal effect; % is scaled to controls: 0 for no effect and ±100 for the full control effect; nearly all actives have a fitted effect of over 50% in size
* = called active by the depositor; ? = inconclusive; / = no result shown; [ ] = another dose, or the depositor's remark. Shown are actives, neighbours in structure and some others; about 8% of the full set was active somewhere.

SMILES	SARS PLpro yeast	MARV entry inh	FMDV antiviral	HCV inh	HCMV antiviral	LASV entry inh
CN1C(=O)c2c(sc3c2CC(C)(C)SC3)N2CCN=C12	0%	-10%	?	11µM*	-5	-6%
CCc1ccc(NC(=O)Cn2c(=O)n(Cc3ccco3)c(=O)c3cccnc32)cc1	/	?	-2%	/	-12	/
COc1ccc(OC)c(NC(=O)c2cc(OC(C)=O)cc(C(=O)Nc3cc(OC)ccc3OC)c2)c1	-6%	/	28µM*	?	?	/
O=C(CN1C(=O)S/C(=C/C=C/c2ccccc2)C1=O)Nc1ccc(C(=O)O)cc1	6%	4%[46.1 µM]	29%	-17%	-19	?
O=C(CSc1nc2c(c(=O)[nH]1)CCC2)Nc1ccccc1F	/	-1%[46.1 µM]	-17%	/	-4	-14%[46.1 µM]
Cc1ccc(N2CCN(C(=O)Cn3ncc4c([nH]c5ccc(C)cc54)c3=O)CC2)c(C)c1	/	/	-19%	/	6	27%[46.1 µM]
CCCSc1nc(-n2ncc(C#N)c2N)c2c3c(sc2n1)CCC(C)C3 (stereo not given)	-5%	?	-19%	14µM*	-7	2%
Cc1cccc(/C=C2\Sc3ccc(C(=O)NCC4CCCO4)cc3N(C)C2=O)c1 (stereo not given)	-13%	7.1µM*	-25%	?	-27	?
Cc1cc(NC(=O)c2ccc3[nH]c(C)c(C)c3c2)ccn1	2%	-17%[46.1 µM]	-26%	2.5µM*	-2	-28%[46.1 µM]
CCOC(=O)c1cc(-c2ccc(OC)cc2)n(CCC(=O)NCCc2ccccc2)c1C	/	/	31%	/	9	-14%[46.1 µM]
Cc1ccc(NC(=O)CC2SC(=O)NC2=O)cc1 (stereo not given)	?	8%	-11%	3%	10	-2%
Cc1ccc(CNC(=O)CCCc2c[nH]c3ccccc23)cc1	-3%	11%[46.1 µM]	19%	-13%	-14	-25%[46.1 µM]
O=C(c1ccccc1)c1c[nH]cc1-c1ccccc1	4%	4%	-13%	7%	-13	3%
COc1ccc(C2N(C(C)=O)CCCN2S(=O)(=O)c2ccc(C)cc2)cc1 (stereo not given)	1%	-11%[46.1 µM]	9%	-19%	-62*	?
CS(=O)(=O)c1ccc2nc(NC(=O)Nc3cccc(Cl)c3)sc2c1	3%	?	-5%	11µM*	-38	?
CCOC(=O)c1c(N)n(-c2ccc(Cl)c(Cl)c2)c2nc3ccccc3nc12	/	-1%[46.1 µM]	-22%	/	?	11%[46.1 µM]
O=C(c1ccc(C(F)(F)F)cc1)C1CCCN(Cc2ccncc2)C1 (stereo not given)	0%	-29%[46.1 µM]	?	6.3µM*	?	/
COc1ccc(-c2nc(CSCC(=O)N3CCN(c4ccccc4F)CC3)c(C)o2)cc1	/	?	32µM*	/	?	-28%[46.1 µM]
CCc1cccc(NC(=O)CN(C)S(=O)(=O)c2ccc3c(c2)n(C)c(=O)c(=O)n3C)c1	/	-4%[46.1 µM]	-11%	/	-1	13%[46.1 µM]
Cc1cc(C(=O)c2ccc(C(C)(C)C)cc2)c(NC(=O)CCl)s1	-37%	?	35µM*	?	-65*	?
O=C(Nc1ccc(S(=O)(=O)N2CCCC2)cc1)C1COc2ccccc2O1 (stereo not given)	11%	/	-15%	?	-16	/
COc1cc(/C=N\NC(=O)c2ccc(-c3ccccc3)cc2)cc(Br)c1O	45%	?	-6%	?	-68*	-6%
CC1=CC[C@@H](COc2ccccc2)O[C@@]2(C1)C(=O)N(Cc1ccc(F)cc1)c1ccccc12	/	-2%[14.2 µM]	/	/	/	/
COc1ccc(-c2csc3ncnc(NCCO)c23)cc1	2%	/	?	?	-87*	/
CC(=O)c1ccc(NC(=O)Cn2cc3c(n2)CCCC3)cc1	/	3%[46.1 µM]	8%	/	-5	4%[46.1 µM]
CCSc1ncc(Cl)c(C(=O)Nc2ccc(S(=O)(=O)Nc3nccc(C)n3)cc2)n1	/	?	49%	/	20	1%[46.1 µM]
O=C(CN1CCCC1c1cccs1)Nc1cc(S(=O)(=O)N2CCCC2)ccc1Cl (stereo not given)	-4%	-6%[46.1 µM]	-21%	?	3	?
